Anthrax LF prot – inhibitors of Bacillus anthracis lethal factor protease; AID 588501; inhibition, % at 10 µM; 0.12% of 360,000 active; multiplex microsphere protease cleavage assay, LF
Target sequence (P15917 whole entry, looked up): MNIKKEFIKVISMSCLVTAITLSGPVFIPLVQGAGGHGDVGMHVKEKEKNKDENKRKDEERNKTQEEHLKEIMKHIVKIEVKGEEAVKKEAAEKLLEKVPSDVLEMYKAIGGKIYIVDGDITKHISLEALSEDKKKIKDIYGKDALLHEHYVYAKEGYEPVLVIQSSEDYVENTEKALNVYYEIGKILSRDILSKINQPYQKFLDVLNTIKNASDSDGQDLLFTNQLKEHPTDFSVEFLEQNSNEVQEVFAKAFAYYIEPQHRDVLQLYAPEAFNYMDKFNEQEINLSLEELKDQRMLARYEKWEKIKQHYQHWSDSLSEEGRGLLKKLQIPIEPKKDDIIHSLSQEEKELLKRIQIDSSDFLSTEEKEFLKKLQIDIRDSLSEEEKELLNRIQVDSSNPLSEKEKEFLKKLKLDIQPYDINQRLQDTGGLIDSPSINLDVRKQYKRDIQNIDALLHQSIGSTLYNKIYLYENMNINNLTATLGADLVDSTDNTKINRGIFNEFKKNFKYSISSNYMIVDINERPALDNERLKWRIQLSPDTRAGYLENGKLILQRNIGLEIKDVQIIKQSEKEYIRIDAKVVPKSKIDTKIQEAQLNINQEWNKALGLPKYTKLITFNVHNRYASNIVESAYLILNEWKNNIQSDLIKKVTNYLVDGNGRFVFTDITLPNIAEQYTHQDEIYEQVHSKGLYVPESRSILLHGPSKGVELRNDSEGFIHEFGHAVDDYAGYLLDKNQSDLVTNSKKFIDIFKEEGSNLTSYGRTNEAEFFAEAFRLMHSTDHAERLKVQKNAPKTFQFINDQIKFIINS
CCHF vOTU inh – CCHFV vOTU protease inhibition; Pep-AMC fluorescence; inhibition, % at 11.5 µM; 0.55% of 370,000 active; in the data active = inhibition above about 30%
BoNT F protease – BoNT F light chain protease inhibition; Multiplex microsphere protease cleavage assay, flow cytometry; inhibition, % at 10 µM; 0.22% of 360,000 active; AID 588497; in the data active = inhibition above about 35%, passing the limit was not always enough; inconclusive = no clear call, values can overlap the other calls
SARS 3CLpro inh – SARS-CoV 3CLpro protease inhibition. recombinant SARS-CoV 3CLpro, quenched FRET peptide cleavage. inhibition, % at 6 µM. 0.14% of 290,000 active; in the data active = inhibition above about 12%
BoNT A protease – inhibitors of Botulinum neurotoxin A light chain protease | multiplex microsphere protease substrate cleavage, flow cytometry | inhibition, % at 10 µM | 0.17% of 360,000 active
Bead autofluor – counter-screen for toxin protease inhibitors: compound fluorescence | compound autofluorescence counterscreen, microsphere flow cytometry; active compounds read high | fluorescence intensity (concentration not given with the values) | 3.1% of 360,000 active | AID 624483; in the data active = fluorescence intensity above about 16000; inconclusive = no clear call, values can overlap the other calls
A number is an active result; n = inactive; u = inconclusive; x = no result shown. Most compounds without a hit are left out; they make up all but 3.9% or so of the library. Cut-off read from the data, not from the text of the source, unless noted: active = inhibition above about 30%; inconclusive = no clear call, values can overlap the other calls; inactive = below that.

SMILES | Anthrax LF prot | CCHF vOTU inh | BoNT F protease | SARS 3CLpro inh | BoNT A protease | Bead autofluor
O=C(Nc1ccccc1N1CCOCC1)c1ccc(N2CCOCC2)c([N+](=O)[O-])c1 | n | n | n | n | n | n
COC(=O)C1CCN(C(=O)c2ccc(NC(C)=O)cc2)CC1 | n | n | n | n | n | 22006
CCC1=[N+](C)c2cccc3cccc(c23)N1C | n | n | n | n | n | n
COc1ccc(OC)c(/C=C2\SC(=S)N(Cc3cccnc3)C2=O)c1 | n | n | n | n | 41.7 | n
Cc1cc(C(=O)N2CCN(Cc3ccc4c(c3)OCO4)CC2)cs1 | n | n | n | n | n | 25075
CCOC(=O)c1cc(NC(=O)N(C(C)C)C(C)C)c(C)nc1C | n | n | n | n | n | 16634
CC(=O)Nc1ccc(S(=O)(=O)NCc2ccc(C)cc2)cc1 | n | n | n | n | n | n
COc1cc(NC(=O)c2noc(C)c2[N+](=O)[O-])c(OC)cc1Cl | n | n | n | n | n | n
COc1ccc(C2C(C(C)=O)=C(O)C(=O)N2c2cccnc2)c(OC)c1 (stereo not given) | n | n | n | n | n | 16553
CCc1cc(C(=O)NNC(=S)NC(C)c2ccccc2)cs1 (stereo not given) | n | n | n | n | n | 16961
CC1(c2ccccn2)Nc2ccccc2-c2nc3ccccc3n21 (stereo not given) | n | n | n | n | n | 22286
Cc1cccc(NC(=O)c2cc3n(n2)C(C(F)(F)F)CC(c2ccc4c(c2)OCO4)N3)c1 (stereo not given) | n | n | n | n | n | 22193
Cc1cc(C)c(S(=O)(=O)NCCCn2ccnc2)c(C)c1 | n | n | n | n | n | n
N#CCc1ccc(OC[C@@H](O)CN2CCC(C(O)(c3ccccc3)c3ccccc3)CC2)cc1 | x | n | x | x | x | x
O=C(CSc1ccccn1)Nc1ccc(Cl)cn1 | n | n | n | n | n | n
N#CCCn1c(SCC(=O)Nc2ccc(N3CCOCC3)cc2)nc2ccccc21 | n | n | n | n | n | n
COC(=O)C1CCN(C(=O)c2ccccc2NC(C)=O)CC1 | n | n | n | n | n | n
COc1ccc(C(=O)N2CCc3ccccc32)cc1S(=O)(=O)N1CCOCC1 | n | n | n | x | n | n
COc1ccc2c(c1)CO[C@H]([C@H](O)COC(C)=O)[C@H]2/C=C/c1ccccc1 | x | n | x | x | x | x
c1ccc(Cn2c(SC3CCCCC3)nnc2-c2cccnc2)cc1 | x | n | x | x | x | x
Cc1ccccc1NC(=S)N1CCN(c2ccccc2C)CC1 | n | n | u | n | n | n
Cc1noc(C)c1C(=O)Nc1ccc(Cl)cc1C(F)(F)F | n | x | n | n | n | 23519
COC(=O)/C=c1\sc2n(c1=O)C(C)=CC(C)(C)N=2 | n | n | n | n | n | 19740
COc1ccc(OCc2cccc(C(=O)Nc3cc(C)on3)c2)cc1 | n | n | n | n | n | 22339
COC(C)c1oc2c(C)c3oc(=O)cc(C)c3cc2c1C (stereo not given) | n | n | u | x | n | n
SMILES | Anthrax LF prot | CCHF vOTU inh | BoNT F protease | SARS 3CLpro inh | BoNT A protease | Bead autofluor
COc1ccc(CN2CC(C(=O)NCc3ccccn3)CC2=O)cc1 (stereo not given) | n | n | n | n | n | n
CC(C)(C)c1ccc(-c2nnc(SCC(=O)Nc3ccc4cn[nH]c4c3)n2-c2ccc(Cl)cc2)cc1 | x | n | x | x | x | x
O=C(CNS(=O)(=O)c1ccccc1)N1CCN(c2ccccn2)CC1 | x | n | x | x | x | x
CCOC(=O)/C(C#N)=C/C=C1\C=Cc2ccccc2N1CC | 45.8 | n | 178.5 | n | n | 119384
C=CCN(c1ccccc1OC)S(=O)(=O)c1cccc(C(=O)Nc2nnc(C3CC3)s2)c1 | x | n | x | x | x | x
CC[C@@H](C)[C@H](NC(=O)Cc1c(C)c2c(cc(C)c3c(C)c(C)oc32)oc1=O)C(=O)O | n | n | 38 | n | n | n
Cc1ccc(/C=C2\SC(=S)N(CCC(=O)N3CCCCC3)C2=O)cc1 | n | n | n | n | n | n
O=C(CSc1ccc(-c2ccc(F)cc2)nn1)N1CCCCC1 | n | x | n | n | n | n
Cc1cc(C(=O)N2CCC3(CC2)OCCO3)cs1 | n | n | n | n | u | 21544
CCCN(C(=O)c1cccc(-n2cccc2)c1)c1c(N)n(Cc2ccccc2)c(=O)[nH]c1=O | n | n | n | x | n | n
Cc1c(C(=O)N(C)C)c2cc(Cl)ccc2n1O | n | n | n | n | n | n
CCOC(=O)Cc1csc(NC(=O)COc2ccccc2)n1 | n | n | n | n | n | 22960
CCOc1ccc(Cl)cc1CSc1n[nH]c(CC)n1 | n | n | n | n | n | 22875
CSc1ccccc1C(=O)Nc1ccc(C)c(C)c1 | n | n | n | n | u | 16135
CC1CCN(C(=O)CSc2ccc(-c3ccc(F)cc3)nn2)CC1 | n | n | n | n | n | 23070
CCOC(=O)CSc1cc(C)nc(NC(C)=O)n1 | n | n | n | n | u | 19697
C[C@H]1CN([C@@H](C)CO)C(=O)CCCn2nncc2CO[C@H]1CN(C)S(=O)(=O)c1ccccc1F | n | n | n | x | n | n
Cc1cc(C)c(C)c(S(=O)(=O)N2CCC(C(=O)N3CCCCCCC3)CC2)c1C | n | n | n | n | n | n
COc1cc(/C=C2/SC(=S)N(CC(=O)Nc3cccnc3)C2=O)cc(OC)c1OC | n | n | n | n | 31.2 | n
Cc1cc(-c2nc3ccccc3s2)ccc1N | n | n | n | x | n | n
O=C(CN1C(=O)COc2ccccc21)N(Cc1ccccc1)Cc1ccccn1 | n | n | n | n | u | 22246
Cc1cc(NC(=S)NC(=O)CC(C)C)ccc1Br | n | n | n | n | n | 25030
CN(c1ccccc1)S(=O)(=O)c1ccc(C(=O)Nc2cccc(S(=O)(=O)N3CCOCC3)c2)cc1 | n | n | n | x | n | n
O=C(NC1(C(F)(F)F)NC(=O)N(Cc2cccnc2)C1=O)c1ccccc1 (stereo not given) | n | n | n | n | n | 20881
COc1ccc(Br)cc1C(=O)Nc1ccccc1N1CCCC1 | n | n | n | x | n | n
SMILES | Anthrax LF prot | CCHF vOTU inh | BoNT F protease | SARS 3CLpro inh | BoNT A protease | Bead autofluor
CC(=O)Nc1nc(=S)n(-c2ccccc2)[nH]1 | n | n | n | n | n | 22526
Cc1c(CN(C)C(=O)c2ccc(Br)o2)cnn1C | n | n | n | n | u | 19727
O=C(c1ccco1)N(Cc1ccc2c(c1)OCO2)Cc1cc2cc3c(cc2[nH]c1=O)OCO3 | n | n | n | n | n | n
COCCOCCOCCC(=O)NC1CC2CCC1(C)C2(C)C (stereo not given) | n | n | n | n | n | 21940
COCCN(C(=S)Nc1cccc(C)c1)C(C)c1cccnc1 (stereo not given) | n | n | n | n | n | u
O=C(O)c1cc(N/N=C/c2ccc3c(c2)OCO3)ccc1Cl | n | n | n | n | n | n

High-throughput results (PubChem BioAssay)
